Compound activity deposited in PubChem BioAssay by National Center for Advancing Translational Sciences (NCATS).
Compounds with a hit are over-represented: about 7.5% of the library has one in this group of screens.
ELG1 genotox = inducers of genotoxicity in HEK293T ELG1-luciferase cells | HEK293T ELG1-luciferase reporter, luminescence, 16 h | Potency, µM (series often up to 46 µM), most hits filed as activators | 330,000 tested, 1.3% active; note: nearly all actives have a fitted effect of over 60% in size
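Genotoxic stress is detected as increased luminescence from luciferase-tagged ELG1 in HEK293T cells, measured with ONE-Glo after a 16 hr treatment at 37 °C.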
KinaseGlo FLuc = blocks Kinase-Glo luciferase, a counter-screen artifact; Q27757; Kinase-Glo luciferase, ATP luminescence, 8 min; Potency, µM (series often up to 38.3 µM), most hits filed as inhibitors; 200,000 tested, 0.28% active; note: nearly all actives have a fitted effect of over 60% in size
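Kinase-Glo luciferase light output from ATP and luciferin was measured with 10 uM ATP, within the enzyme's linear range. Buffer: 50 mM imidazole pH 7.2, 50 mM KCl, 7 mM MgCl2, 0.01% Tween 20, 0.05% BSA; luminescence read after 8 min at ambient temperature.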
Rab9 prom act = activates the Rab9 promoter | AID 485297 | Huh7 Rab9 promoter-luciferase reporter, luminescence, 24 h | 320,000 tested, 2.8% active | Potency, µM (series often up to 9.22 µM), most hits filed as activators; note: nearly all actives have a fitted effect of over 60% in size
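Huh7 reporter line, Rab9 promoter upstream of luciferase. Compound exposure 24 h at 37 °C in reduced-serum medium with 10% FBS. Read-out: luminescence.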
NPC1 promoter act = NPC1 promoter activation | Huh7 NPC1 promoter luciferase reporter, 24 h | Potency, µM (titrated, usually from 9.22 µM), most hits filed as activators | 320,000 tested, 2.4% active | AID 485313; note: nearly all actives have a fitted effect of over 60% in size
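In 1536-well qHTS, Huh7 cells harboring an NPC1 promoter–luciferase construct received compound for 24 h; activation was quantified by luminescence following luciferase reagent addition.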
SMN2 splice enh = SMN2 splice variant enhancement. Potency, µM (series often up to 46.1 µM), actives largely listed as activators. 210,000 tested, 2.8% active. HEK293 SMN2-luciferase splicing reporter, luminescence, 30-36 h; note: nearly all actives have a fitted effect of over 55% in size
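HEK293 cells carry an SMN2 minigene-luciferase reporter in which exon 7 inclusion puts luciferase in frame. Cells were seeded at 2000 cells/well, attached for 10-12 hours, then exposed to compounds for 30-36 hours at 37C before ONE-Glo luminescence.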
FLuc counter = inhibits or activates purified firefly luciferase, miR-21 counter-screen. Potency, µM (highest dose often 57.5 µM), hits mostly inhibitors. P08659. 360,000 tested, 6.9% active. purified FLuc, Km substrates, luminescence inhibition; note: nearly all actives have a fitted effect of over 55% in size
Target sequence (P08659 whole entry, looked up): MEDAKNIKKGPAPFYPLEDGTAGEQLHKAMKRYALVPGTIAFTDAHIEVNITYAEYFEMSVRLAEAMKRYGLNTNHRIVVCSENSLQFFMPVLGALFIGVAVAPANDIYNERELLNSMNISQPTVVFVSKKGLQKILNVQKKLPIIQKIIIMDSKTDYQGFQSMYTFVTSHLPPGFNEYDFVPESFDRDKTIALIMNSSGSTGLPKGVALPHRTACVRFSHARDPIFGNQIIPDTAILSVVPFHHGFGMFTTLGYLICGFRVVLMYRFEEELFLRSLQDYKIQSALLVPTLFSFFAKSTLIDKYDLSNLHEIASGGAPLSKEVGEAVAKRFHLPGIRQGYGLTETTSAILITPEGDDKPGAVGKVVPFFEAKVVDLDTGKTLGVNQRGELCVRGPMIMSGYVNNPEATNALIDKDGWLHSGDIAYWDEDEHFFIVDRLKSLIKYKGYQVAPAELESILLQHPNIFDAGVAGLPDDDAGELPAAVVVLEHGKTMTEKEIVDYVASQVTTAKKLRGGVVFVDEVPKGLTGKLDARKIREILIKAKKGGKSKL
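Biochemical qHTS of compounds, final roughly 60 µM downward over six points, against 10 nM purified firefly luciferase using Km concentrations of substrates (10 uM D-luciferin, 10 uM ATP) in Tris acetate pH 7.5 buffer; luminescence output.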
Numbers stand for hits; n = inactive; u = inconclusive; x = no result shown. Calls come from the whole dose curve; as a rule, active = well fitted curve in the direction sought with a large enough effect; inconclusive = small, poorly fitted or top-dose-only effect, or another doubt; inactive = no such curve, though single readings can be large; an effect the other way counts as inactive or inconclusive.

SMILES	ELG1 genotox	KinaseGlo FLuc	Rab9 prom act	NPC1 promoter act	SMN2 splice enh	FLuc counter
Cc1ccc(CN2CCN(C3CCN(S(=O)(=O)N(C)C)CC3)C(=O)C2=O)cc1	x	x	x	x	x	n
O=C(Cc1ccc(NC(=O)N2CCSc3ncccc32)cc1)NCCc1ccccc1	x	x	x	x	x	n
O=C(OCC(=O)N1CCCCC1)c1cc2ccccc2cc1O	u	n	n	n	n	24µM
COc1ccccc1CNC(=O)c1ccc(N2CCCC2)c(NC(=O)NCc2ccc(F)cc2)c1	x	x	x	x	x	n
Cc1ccccc1-c1nnc(SCC#N)o1	n	n	n	n	x	n
CCN(CC)S(=O)(=O)c1cc(C(=O)NC2=NCCS2)ccc1Cl	n	n	n	n	n	u
Nc1c(C(=O)N/N=C/c2ccccc2)cnn1-c1ccccc1	u	x	0.63µM	1.1µM	x	5.4µM
O=C(O)c1cc(-c2ccco2)nc2ccccc12	n	n	n	n	n	21.3µM
CCc1nc2ccc(C(=O)NCc3ccc(N(C)C)cc3)cc2nc1CC	x	x	x	x	x	n
COc1cccc(C(=O)/C=C/Nc2ccc(NC(C)=O)cc2)c1	u	n	4µM	u	13µM	9.5µM
CC1CN(C(=O)c2cc([N+](=O)[O-])cc([N+](=O)[O-])c2)CC(C)O1 (stereo not given)	u	n	3.2µM	u	x	15µM
COc1cccc(C2(C)NC(=O)N(CC(=O)c3cc(C)n(C4CC4)c3C)C2=O)c1 (stereo not given)	n	x	n	n	x	x
CC(C)c1ccc(Nc2nc(CC(=O)O)cs2)cc1	u	n	1.4µM	1.3µM	x	2.1µM
O=C(NCC1(c2ccccc2)CCCC1)C(=O)Nc1cccc(Br)c1	x	x	x	x	n	n
COC(=O)c1cccc(Nc2nn3c(=O)c4cc5c(cc4nc3s2)OCO5)c1	x	x	x	x	n	u
FC(F)(F)c1cnc(COc2ccc(Cl)cc2Cl)c(Cl)c1	n	x	n	n	x	u
Cc1cc(C(=O)NC2CCC(C)CC2)c(C)o1 (stereo not given)	5.2µM	x	1.8µM	1.4µM	x	9.5µM
O=C1CCCC/C1=C\Nc1ccc(C(=O)O)c(O)c1	n	x	u	n	x	11µM
COc1cc(OC)cc(C(=O)Nc2cc(-c3nc4ccccc4[nH]3)ccc2C)c1	x	x	x	x	n	7.57µM
CC(C)CCNC(=O)c1ccc(Cl)c(NC(=O)Cc2ccccc2)c1	n	n	n	n	n	n
CCN1CCN(c2oc(/C=C/c3ccc(OC)c(OC)c3)nc2C#N)CC1	x	x	x	x	n	n
COc1ccc(C)cc1NC(=O)c1ccc2c(c1)N(Cc1cccc(Cl)c1)C(=O)c1ccccc1S2=O (stereo not given)	x	x	x	x	x	n
COc1cc(NC(=O)Cn2cc(C(=O)c3ccc(F)cc3)c(=O)c3ccc(C)nc32)cc(OC)c1	x	x	x	x	x	n
CSc1ccccc1NC(=O)c1cnc2n(c1=O)CCS2	n	n	n	n	n	n
COc1ccc(OCC(=O)N2CCN(C(=O)c3ccc(OC)cc3)CC2)cc1	x	x	x	x	n	n
SMILES	ELG1 genotox	KinaseGlo FLuc	Rab9 prom act	NPC1 promoter act	SMN2 splice enh	FLuc counter
CCOc1ccc(NC(=O)CCS(=O)(=O)c2cc3c4c(c2)CCN4C(=O)CC3)cc1	x	x	x	x	x	n
Cc1ccc(Nc2nnc(SC3CCOC3=O)s2)cc1 (stereo not given)	n	n	n	n	n	17µM
Cc1nc2cc(-c3ccccc3)sc2c(=O)n1N	n	2.24µM	u	u	1.41µM	0.675µM
Cc1cc(C)cc(NC(=O)CCc2nc3sc4c(c3c(=O)[nH]2)CCCC4)c1	0.73µM	x	n	n	x	n
COc1cccc(/C=C2\SC(=S)N(CC3CCCO3)C2=O)c1 (stereo not given)	n	n	n	n	n	11µM
N#C/C(=C\c1ccc(-c2ccccc2)o1)C(=O)Nn1cnnc1	n	n	n	n	n	19µM
O=C(O)Cn1cc(/C=N/NC(=O)c2cc3cc(Br)ccc3o2)c2ccccc21	n	x	n	n	x	12µM
C/C(CC(=O)N1CCCC1)=N\NC(=O)c1cc2ccccc2cc1O	n	x	n	n	x	15µM
O=C(Nc1cc2c3c(c1)CC(=O)N3CCC2)c1c(F)cccc1F	u	x	n	n	x	n
O=C(Nc1ccc2nc(SCC(=O)N3CCOCC3)sc2c1)c1ccc(Br)cc1	x	x	x	x	x	10.7µM
COc1ccc(CC(=O)Nc2sc3c(c2C(=O)Nc2cccc(C)c2)CCCCC3)cc1	x	x	x	x	n	u
Cc1cc(C)nc(NC(=O)/C=C/c2ccccc2Cl)n1	n	n	u	n	u	u
Cc1ccc(C(=O)Nc2ccc(CN3CCS(=O)(=O)CC3)cc2)cc1C	n	x	u	u	x	19µM
CN(C)CCO[C@](C)(c1ccccc1)c1ccccn1	x	n	x	x	n	x
CN(C)c1cccc(/C=C(\C#N)c2ccccc2)c1	4.1µM	x	0.5µM	u	x	1.2µM
CCOc1ccc(N(C)c2ccc(/C=C3/SC(=S)NC3=O)cc2)cc1	n	x	n	n	x	u
Cc1nnc(NC2=NCCC2)o1	n	n	n	n	u	n
Cc1csc2c(N3CCC(C(=O)O)CC3)ncnc12	n	x	n	n	x	16.9µM
O=C(c1cc(COc2ccc(F)cc2F)on1)N1CC2C[C@@H]3CC1C[C@H](C2)C3	n	x	u	u	x	17µM
COCCN(CCOC)c1ncnc2c1cnn2-c1ccc(Cl)cc1	10µM	n	u	u	u	15µM
CCC(C)(C)C1CCc2c(sc(NC(=O)c3ccccc3C(=O)O)c2C#N)C1 (stereo not given)	n	x	n	n	x	10.7µM
O=C1O/C(=C/c2ccccc2)c2ccccc21	n	n	n	n	n	12µM
O=C(/C=C/c1ccc2c(c1)OCO2)N1CCN(c2ccc(Cl)cc2)CC1	n	n	n	n	n	n
O=C(COC(=O)c1nc(Cl)ccc1Cl)NC(=O)c1ccccc1	n	x	n	n	x	n
CCC(C)(C)c1ccc(Oc2ccc(N)cc2)cc1	n	n	n	n	n	u
SMILES	ELG1 genotox	KinaseGlo FLuc	Rab9 prom act	NPC1 promoter act	SMN2 splice enh	FLuc counter
COc1ccc2nc(-c3ccco3)c(-c3ccco3)nc2c1	u	n	u	n	n	2.7µM
CC(C)(C)c1ccc(S(=O)(=O)N2CCN(C(=O)C3=COCCO3)CC2)cc1	n	x	n	n	x	n
CCCCNC(=S)NNC(=O)c1cc(C2CC2)nc2ccccc12	n	x	n	n	x	24µM
CCN(CC)c1ccc(-n2c(O)c(C=C3N=c4ccccc4=N3)sc2=S)cc1	n	n	n	n	n	n
O=C(N/N=C/c1ccc2c(c1)OCO2)c1cc(-c2ccccc2Cl)nc2ccccc12	n	n	n	n	n	u
CC(C)(C)c1ccc(-c2noc(CCC(=O)Nc3cccc(Cl)c3)n2)cc1	x	x	x	x	n	u
CC(NC(=O)CN1C(=O)COc2ccc(S(=O)(=O)N3CCCCCC3)cc21)c1ccccc1 (stereo not given)	x	x	x	x	n	n
